eIF4H FP inh: human eIF4H binding inhibitors, primary screen, translation initiation inhibitor project, biochemical, uHTS, fluorescence polarization; Eukaryotic translation initiation factor 4H (Homo sapiens), Q15056; eIF4H fluorescence polarization binding assay; inhibition, % at 35 µM; hit rate 0.94% among 290,000;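 note: calls also rest on retests at 20 µM and on dose response follow-up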
ABCB6 inh MLPCN: ABCB6 transporter inhibitors, primary screen, K562-ABCB6 cells, flow cytometry, MLPCN library; K562-ABCB6 porphyrin accumulation, 1 h; stronger effect = lower value; fluorescence ratio to DMSO, % at 10 µM; hit rate 0.19% among 360,000; AID 602162, 2011;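 active = fluorescence ratio to DMSO below 75%, the collection mean minus 3 SD; inconclusive = too few cells collected in the well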;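 note: signal is porphyrin accumulated inside mitochondria; lower ratio means ABCB6 inhibition with less porphyrin fluorescence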
AI-2 QS modul: Vibrio harveyi AI-2 quorum sensing modulators, primary screen, JMH597 strain, luminescence/OD600 ratio. Vibrio harveyi JMH597 AI-2 luminescence/OD600 ratio, 9 h; stronger effect = lower value; strain lacks LuxN and CqsS sensors; 0 = neutral-control median. activity change, % at 7.5 µM. hit rate 0.4% among 300,000; in the data active = activity change below about -75%, passing the limit was not always enough; inconclusive = no clear call, values can overlap the other calls;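 note: luminescence divided by OD600 gain over 9 h not by final OD600 alone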
PHOSPHO1 inh: PubChem AID 1565 | Phosphoethanolamine/phosphocholine phosphatase (Homo sapiens), Q8TCT1 | recombinant PHOSPHO1, absorbance phosphatase assay | hit rate 1.1% among 290,000 | inhibition, % at 13.3 µM; in the data active = inhibition above about 60%
Target sequence (Q8TCT1 whole entry, looked up): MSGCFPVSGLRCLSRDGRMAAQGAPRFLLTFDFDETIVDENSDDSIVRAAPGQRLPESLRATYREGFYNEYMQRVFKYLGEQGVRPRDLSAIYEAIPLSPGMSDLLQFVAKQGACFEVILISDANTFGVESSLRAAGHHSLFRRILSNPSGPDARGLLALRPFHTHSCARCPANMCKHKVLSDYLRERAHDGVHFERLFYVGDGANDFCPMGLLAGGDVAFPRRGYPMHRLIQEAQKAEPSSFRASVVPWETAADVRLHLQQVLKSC
PABP FP inh: PABP poly(A) RNA binding inhibitors, primary screen, biochemical, fluorescence polarization, uHTS; hit rate 1% among 290,000; AID 2014, 2009; calls only at 35 µM; Polyadenylate-binding protein 1 (Homo sapiens), P11940;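 note: calls also rest on retests at 20 µM and on dose response follow-up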
MLLE-PAM2 inh: inhibitors of PABP1 MLLE–PAM2 peptide binding, primary screen, biochemical, fluorescence polarization, FITC-PAM2, GST-MLLE | AID 588489, 2011 | inhibition, % at 20 µM | hit rate 0.36% among 360,000; in the data active = inhibition above about 35%, passing the limit was not always enough
Hits are given with their value. Shown are actives, neighbours in structure and some others; about 2.6% of the full set was active somewhere. Unless noted, the rule behind the calls is not given here.

Cc1noc(C)c1COC(=O)c1ccc2c(c1)S(=O)(=O)c1ccccc1C2=O was read as eIF4H FP inh inactive, ABCB6 inh MLPCN inactive, AI-2 QS modul inactive, PHOSPHO1 inh 82, PABP FP inh inactive and MLLE-PAM2 inh inactive.
O=S1(=O)C[C@@H](N2CCN(CC3CC3)CC2)[C@H](COCc2ccccc2)N1 was read as ABCB6 inh MLPCN inactive and MLLE-PAM2 inh inactive.
`Cc1n(-c2ccccc2)c2ccc(Cl)cc2[n+]1CCO` gave eIF4H FP inh inactive, ABCB6 inh MLPCN inactive, AI-2 QS modul inactive, PHOSPHO1 inh inactive, PABP FP inh active and MLLE-PAM2 inh inactive.
For COCCN1CCc2[nH]c(=S)[nH]c(=O)c2C1 the results were eIF4H FP inh inactive, ABCB6 inh MLPCN inactive, AI-2 QS modul inactive, PHOSPHO1 inh inactive, PABP FP inh inactive and MLLE-PAM2 inh inactive.
For Cc1ccc(Cn2ncc(Cl)c(Cl)c2=O)cc1 the results were eIF4H FP inh inactive, ABCB6 inh MLPCN inactive, AI-2 QS modul inactive, PHOSPHO1 inh inactive, PABP FP inh inactive and MLLE-PAM2 inh inactive.
`Cc1c(Cl)cccc1NC(=O)CCCn1cnc([N+](=O)[O-])n1` gave eIF4H FP inh inactive, ABCB6 inh MLPCN inactive, AI-2 QS modul inactive, PHOSPHO1 inh inactive, PABP FP inh inactive and MLLE-PAM2 inh inactive.
`COc1ccc(C=Nc2ccc3[nH]ncc3c2)c(O)c1` gave eIF4H FP inh 77, ABCB6 inh MLPCN inactive, AI-2 QS modul inactive, PHOSPHO1 inh inactive, PABP FP inh active and MLLE-PAM2 inh inactive.
For Cc1ccc(Sc2ccc(/C=N/O)cc2[N+](=O)[O-])cc1 the results were eIF4H FP inh inactive, ABCB6 inh MLPCN inactive, AI-2 QS modul -76.3, PHOSPHO1 inh inactive, PABP FP inh inactive and MLLE-PAM2 inh inactive.
`O=c1[nH]c2ccc(NC(=S)Nc3ccc(F)cc3)cc2[nH]1` gave eIF4H FP inh inactive, ABCB6 inh MLPCN inactive, AI-2 QS modul inactive, PHOSPHO1 inh inactive, PABP FP inh inactive and MLLE-PAM2 inh inactive.
`O=C(Nc1ccc(Nc2ccccc2)cc1)c1ccc(Cl)cc1` gave ABCB6 inh MLPCN inactive, AI-2 QS modul inactive and MLLE-PAM2 inh inactive.
For C=CC[n+]1c(-c2ccc(OCC)cc2)csc1NNC(=O)Nc1ccccc1 the results were eIF4H FP inh inactive, ABCB6 inh MLPCN inactive, AI-2 QS modul inactive, PHOSPHO1 inh 61, PABP FP inh inactive and MLLE-PAM2 inh inactive.
`Cc1cccc(NC(c2ccc(O)cc2)c2ccc3ccc(C)nc3c2O)n1` (stereo not given) gave eIF4H FP inh inactive, ABCB6 inh MLPCN inactive, AI-2 QS modul inactive, PHOSPHO1 inh 63, PABP FP inh inactive and MLLE-PAM2 inh inactive.
For O=[N+]([O-])c1ccccc1/C=C/C=N/n1c(-c2ccc(Cl)cc2)n[nH]c1=S the results were eIF4H FP inh inactive, ABCB6 inh MLPCN inactive, AI-2 QS modul inactive, PHOSPHO1 inh 104, PABP FP inh inactive and MLLE-PAM2 inh inactive.
Cc1cccc(N2CCN(C(=O)COc3cc(=O)n(C)c4ccccc34)CC2)c1C was read as eIF4H FP inh inactive, ABCB6 inh MLPCN inactive, AI-2 QS modul inactive, PHOSPHO1 inh inactive, PABP FP inh inactive and MLLE-PAM2 inh inactive.
`COc1cccc(-c2nc3nc(C)cc(C)n3c2NCc2ccccc2)c1` gave ABCB6 inh MLPCN inactive.
O=C(CNc1ccccc1)N/N=C/c1cn(-c2ccccc2)nc1-c1ccccc1 was read as eIF4H FP inh active, ABCB6 inh MLPCN inactive, AI-2 QS modul inactive, PHOSPHO1 inh inactive, PABP FP inh active and MLLE-PAM2 inh inactive.
Screening CN1CCN(C(=O)C2CCCN(S(=O)(=O)c3ccc(Br)cc3)C2)CC1 (stereo not given) returned eIF4H FP inh inactive, ABCB6 inh MLPCN inactive, AI-2 QS modul inactive, PHOSPHO1 inh inactive, PABP FP inh inactive and MLLE-PAM2 inh inactive.
O=C(CSc1nnc(C2CCCCC2)n1Cc1ccccc1)NCc1ccco1 was read as eIF4H FP inh inactive, ABCB6 inh MLPCN inactive, AI-2 QS modul inactive, PHOSPHO1 inh 76, PABP FP inh inactive and MLLE-PAM2 inh inactive.
`COc1ccc(N(C(=O)c2ccncc2)S(=O)(=O)c2ccc(Cl)cc2)cc1` gave eIF4H FP inh inactive, ABCB6 inh MLPCN inactive, AI-2 QS modul inactive, PHOSPHO1 inh inactive, PABP FP inh inactive and MLLE-PAM2 inh inactive.
`N#Cc1ccccc1S(=O)(=O)NC(=O)[C@H]1O[C@@H](n2cnc3c(N)ncnc32)[C@H](O)[C@@H]1O` gave ABCB6 inh MLPCN inactive and MLLE-PAM2 inh inactive.
Screening COc1ccc(C(=O)N2CCC(C)(C(=O)O)C2)c(OC)c1 (stereo not given) returned ABCB6 inh MLPCN inactive and MLLE-PAM2 inh inactive.
CCOC(=O)CSc1nc(N)c(C#N)c(-c2ccc(OC)cc2)c1C#N was read as eIF4H FP inh inactive, ABCB6 inh MLPCN inactive, AI-2 QS modul inactive, PHOSPHO1 inh inactive, PABP FP inh inactive and MLLE-PAM2 inh inactive.
Screening CCn1c(O)c(C=Nc2ccccc2)oc1=S returned eIF4H FP inh inactive, ABCB6 inh MLPCN inactive, AI-2 QS modul inactive, PHOSPHO1 inh 103, PABP FP inh inactive and MLLE-PAM2 inh inactive.
`CCOC(=O)c1ccc2c(c1)nc(SCC(=O)c1ccco1)n2CC` gave eIF4H FP inh inactive, ABCB6 inh MLPCN inactive, AI-2 QS modul inactive, PHOSPHO1 inh 78.9, PABP FP inh inactive and MLLE-PAM2 inh inactive.
For Cc1ccc(OC(=O)N(C)C[C@H]2OCc3cn(nn3)CCCC(=O)N([C@H](C)CO)C[C@@H]2C)cc1 the results were ABCB6 inh MLPCN inactive and MLLE-PAM2 inh inactive.
`CC(=O)OCCNc1cc(N2CCN(C)CC2)c2noc3c2c1C(=O)c1ccccc1-3` gave eIF4H FP inh inactive, ABCB6 inh MLPCN inactive, PHOSPHO1 inh inactive, PABP FP inh inactive and MLLE-PAM2 inh inactive.
Screening O=C(Nc1ccc2c(c1)OCCO2)C(c1cc2ccccc2o1)N1CCN(C/C=C/c2ccccc2)CC1 (stereo not given) returned ABCB6 inh MLPCN inactive and MLLE-PAM2 inh inactive.
Screening Brc1ccc(C2Nc3cccc4cccc(c34)N2)cc1 returned ABCB6 inh MLPCN inactive and MLLE-PAM2 inh inactive.
Screening O=C1NC(=O)C(c2cn(-c3ccccc3)nc2-c2ccc(F)cc2)N1 (stereo not given) returned eIF4H FP inh inactive, ABCB6 inh MLPCN inactive, AI-2 QS modul -86, PHOSPHO1 inh inactive, PABP FP inh inactive and MLLE-PAM2 inh inactive.
O=C(O)c1cccnc1Sc1ccccc1 was read as eIF4H FP inh inactive, ABCB6 inh MLPCN inactive, AI-2 QS modul inactive, PHOSPHO1 inh inactive, PABP FP inh inactive and MLLE-PAM2 inh inactive.
O=C(NC(c1ccc(-c2ccccc2)cc1)c1cnccn1)C1CCN(CCN2C(=O)c3ccccc3C2=O)CC1 (stereo not given) was read as ABCB6 inh MLPCN inactive and MLLE-PAM2 inh inactive.
Nc1nc(Cl)nc2c1ncn2C1CC(O)C(CO)O1 (stereo not given) was read as ABCB6 inh MLPCN inactive, AI-2 QS modul -91 and MLLE-PAM2 inh inactive.

High-throughput results from PubChem.
